Most compounds without a hit are left out; they make up all but 1.7% or so of the library.
CHT allo act = allosteric activators of human choline transporter CHT; Q9GZV3; CHT-expressing cells, membrane potential dye, choline EC20; active compounds read high; LV-AA mutant CHT in HEK293 cells; B-score at 10 µM; 310,000 tested, 0.49% active;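 active = initial fluorescence not abnormally high and integrated response B-score, plate-corrected, over 3 SD above library mean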
Target sequence (Q9GZV3 whole entry, looked up): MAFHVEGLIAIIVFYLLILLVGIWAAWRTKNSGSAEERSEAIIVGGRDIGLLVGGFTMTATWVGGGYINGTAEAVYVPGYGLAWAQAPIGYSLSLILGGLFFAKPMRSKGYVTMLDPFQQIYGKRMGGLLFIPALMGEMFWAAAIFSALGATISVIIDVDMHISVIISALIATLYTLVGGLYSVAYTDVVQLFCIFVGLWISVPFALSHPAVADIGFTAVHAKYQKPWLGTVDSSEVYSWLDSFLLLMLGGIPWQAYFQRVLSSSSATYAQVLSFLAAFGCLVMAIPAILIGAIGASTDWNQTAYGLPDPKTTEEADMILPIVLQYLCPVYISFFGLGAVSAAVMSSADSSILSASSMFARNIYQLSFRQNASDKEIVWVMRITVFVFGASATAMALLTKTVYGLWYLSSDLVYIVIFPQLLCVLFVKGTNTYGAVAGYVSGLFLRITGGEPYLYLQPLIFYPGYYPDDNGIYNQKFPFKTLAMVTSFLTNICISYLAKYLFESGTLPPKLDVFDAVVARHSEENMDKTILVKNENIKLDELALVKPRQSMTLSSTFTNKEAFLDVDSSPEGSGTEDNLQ
MIN6 prolif = inducers of beta-cell replication in MIN6 cells | MIN6 cells proliferation, ATPlite luminescence, 48 h; cells starved in 0.2% serum; 100% = growth in 10% serum | proliferation, % at 10 µM | 330,000 tested, 0.29% active | AID 2380;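 active = compounds whose signal lies at least 3.5 SD above the mean of all wells on their plate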;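 also: 0% = DMSO-treated cells in low-serum medium and 100% = 10% serum control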
CHT inh = inhibitors of human choline transporter CHT; B-score at 10 µM; AID 488975; CHT-expressing cells, membrane potential dye, choline response; active compounds read low; 310,000 tested, 0.86% active; Q9GZV3;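 active = B-score over 3 SD under the library average, and starting fluorescence ratio not unusually high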;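 also: choline stimulus applied at its EC90 after an EC20 pre-addition; B-score computed on integrated fluorescence ratio after choline addition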
H9c2 TAG inh = inhibitors of triacylglycerol accumulation. H9c2 cells, Nile Red lipid (TAG) fluorescence; cells loaded with 200 µM oleic acid. inhibition, % at 12.5 µM. 230,000 tested, 0.66% active. AID 651582;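 active = pattern-corrected inhibition of lipid staining of at least 50% with the nuclear-stain viability signal not falling by more than 50%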;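 also: 0% = DMSO wells and 100% = triacsin C control wells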
* = called active by the depositor.

`Cc1ccc2nc3c(cc2c1)c(NC(=O)C(C)(C)C)nn3CC(C)C` gave CHT allo act inactive, MIN6 prolif -3 and CHT inh inactive.
`Cc1ccc(S(=O)(=O)N2CC3(O)CN(C(=O)OC(C)C)N(C(=O)OC(C)C)CC3(OC(=O)NCc3ccco3)C2)cc1` (centres undefined) gave H9c2 TAG inh 11.
For Cc1cccc(NC(=O)C(=O)NCC2CCCN2S(=O)(=O)c2cccs2)c1 (centres undefined) the results were H9c2 TAG inh -23.
`CN(C)CCCN(C(=O)CCc1ccccc1)c1nc2ccc(Br)cc2s1` gave CHT allo act inactive, MIN6 prolif -6, CHT inh inactive and H9c2 TAG inh 98*.
Screening O=c1c(O)c(-c2ccccc2)oc2cc(O)cc(O)c12 returned MIN6 prolif 1.
For O=C(Nc1ccc2[nH]c(=O)[nH]c2c1)c1ccc([N+](=O)[O-])o1 the results were MIN6 prolif -3 and H9c2 TAG inh 53*.
Screening COc1ccc(C(=O)c2cc([N+](=O)[O-])ccc2N2CCOCC2)cc1 returned CHT allo act 10*, CHT inh inactive and H9c2 TAG inh 38.
CS(=O)(=O)c1sc(C#N)c2c1C(=O)CC(c1ccccc1)C2 (centres undefined) was read as CHT allo act inactive, MIN6 prolif -4, CHT inh -7.1* and H9c2 TAG inh 93*.
`Nc1ccc2nc(NC(=O)C3CCCCC3)sc2c1` gave CHT allo act inactive, MIN6 prolif -3, CHT inh inactive and H9c2 TAG inh 10.
`NC(=O)CC(NC(=O)Cc1cccc2ccccc12)c1ccc(N2CCN(c3ccccn3)CC2)c([N+](=O)[O-])c1` (centres undefined) gave CHT allo act inactive, MIN6 prolif -3, CHT inh inactive and H9c2 TAG inh 12.
For CCOC(=O)NC(O)C(=O)c1cccs1 (centres undefined) the results were CHT allo act inactive, MIN6 prolif 5.0*, CHT inh inactive and H9c2 TAG inh 6.
For COc1ccc(Cl)cc1N(C(=O)Nc1cccc(Cl)c1)C1=NCC(C)S1 (centres undefined) the results were CHT allo act inactive, MIN6 prolif 0 and CHT inh inactive.
For COc1ccc(C[C@H]2CN3C(=NC[C@@H]3Cc3ccccc3)N2CCNC(=O)c2ccc(C)c(Br)c2)cc1 the results were CHT allo act inactive, MIN6 prolif -8, CHT inh inactive and H9c2 TAG inh 120*.
`CCSc1nc(N)c2c3c(sc2n1)CN(C)CC3` gave CHT allo act 6.3*, MIN6 prolif 2 and CHT inh inactive.
COc1cc(C(=O)N2CCN(c3cccc(C)c3C)CC2)cc(OC)c1OC was read as CHT allo act inactive, MIN6 prolif -5, CHT inh inactive and H9c2 TAG inh 56*.
`O=C(OCC(=O)N1CCCC1=O)c1nc(Cl)c(Cl)c(Cl)c1Cl` gave CHT allo act inactive, MIN6 prolif -6, CHT inh -5* and H9c2 TAG inh 4.
For O=[N+]([O-])c1ccc(O)c(C=Nc2ccc3c(c2)OCCO3)c1 the results were CHT allo act inactive, MIN6 prolif -5 and CHT inh inactive.
For CC(C)(C)NC(=O)c1ccc2nsnc2c1 the results were CHT allo act inactive, MIN6 prolif 0.0* and CHT inh inactive.
Cc1c(/C=N/Nc2nc3ccccc3[nH]2)c2ccccc2n1C was read as CHT allo act inactive, MIN6 prolif -4, CHT inh inactive and H9c2 TAG inh 62*.
For CCCn1c(SCC(=O)Nc2cccc(S(=O)(=O)NC3=NCCCCC3)c2)nc2ccccc2c1=O the results were CHT allo act inactive, MIN6 prolif 0 and CHT inh inactive.
`C=CCc1cccc2cc(C(=O)Nc3cccc(C(=O)O)c3)c(=O)oc12` gave CHT allo act inactive, MIN6 prolif -1 and CHT inh -6.5*.
`CC1CCCN(CCCNC(=O)c2ccc3c(c2)N(Cc2cccc(Cl)c2)C(=O)c2ccccc2S3=O)C1` (centres undefined) gave H9c2 TAG inh 31.
`OCc1cn(-c2ccccc2)nc1-c1ccc(-c2nn(-c3ccccc3)cc2CO)cc1` gave CHT allo act inactive, MIN6 prolif -2, CHT inh inactive and H9c2 TAG inh -13.
Screening C#CCOCCOCCOCCNc1nc(N2CCN(C(=O)[C@H](CCCCN)n3cc(C(N)CO)nn3)CC2)nc(N2CCN(C(=O)[C@H](CCCCN)n3cc(C(N)COC(=O)C(F)(F)F)nn3)CC2)n1 (some centres undefined) returned CHT allo act 7.1*, MIN6 prolif -6 and CHT inh inactive.
`O=c1[nH]c(SCc2ccc(F)cc2Cl)nc2ccccc12` gave CHT allo act inactive, MIN6 prolif -3, CHT inh inactive and H9c2 TAG inh 0.
C/C(N=Nc1nc2ccccc2s1)=N\Nc1ccccc1O was read as CHT allo act inactive, MIN6 prolif -6, CHT inh inactive and H9c2 TAG inh 58*.
`Nc1c2ccccc2nc2ccccc12` gave CHT allo act inactive, MIN6 prolif -9, CHT inh inactive and H9c2 TAG inh 54*.
`COc1cccc(N2C(=O)N(c3ccccc3Cl)C3CS(=O)(=O)CC32)c1` (centres undefined) gave CHT allo act inactive, MIN6 prolif -1, CHT inh inactive and H9c2 TAG inh -9.
COc1ccc(-c2nc3c(c(SCC(=O)N4CCOCC4)n2)COC(C)(C)C3)cc1 was read as CHT allo act inactive, MIN6 prolif -3 and CHT inh inactive.
Cc1ccc(-c2cc(C(=O)Nc3cc(C)on3)c3ccccc3n2)cc1 was read as CHT allo act inactive, MIN6 prolif 1, CHT inh inactive and H9c2 TAG inh 11.
`O=C(CCC(=O)c1cccs1)c1cccs1` gave CHT allo act inactive, MIN6 prolif -3, CHT inh inactive and H9c2 TAG inh -3.
For O=[N+]([O-])c1cccc(-c2ccc(CN3CCCCC3)o2)c1 the results were CHT allo act inactive, MIN6 prolif -1, CHT inh inactive and H9c2 TAG inh -2.
Cc1nc(-c2ccccc2)cc(=O)[nH]1 was read as CHT allo act inactive, MIN6 prolif 0, CHT inh inactive and H9c2 TAG inh -11.
CCC(O)CNc1nc(SC)nc2sc3c(c12)CCN(C)C3 (centres undefined) was read as CHT allo act 7.1*, MIN6 prolif -4 and CHT inh inactive.
For CNS(=O)(=O)c1cccc(C(=O)OCc2cc(=O)oc3c(C)c(O)ccc23)c1 the results were CHT allo act inactive, MIN6 prolif -3 and CHT inh -6.3*.
CCOc1ccccc1NC(=O)Cn1nnc(C(=O)NCc2ccco2)c1N was read as CHT allo act inactive, MIN6 prolif -2, CHT inh inactive and H9c2 TAG inh 66*.
CCN(CC)CC(C)(C)C(=O)/C=C/c1ccc(/C=C/C(=O)C(C)(C)CN(CC)CC)cc1 was read as H9c2 TAG inh 112*.

High-throughput results deposited in PubChem by several laboratories.
